Records with an inconclusive call do not appear. A call without a number means that no potency is given here. Active and inactive are the calls of the source. Calls follow the shape of the dose curve; as a rule, active = well fitted cell-killing curve with a large enough effect in the repeat runs; inconclusive = weak or mixed curves; inactive = flat fitted curve, though single readings scatter.

This experiment can be described thus: qHTS RealTime-Glo MT Cell Viability Assay in HepG2 cells - 16 hour (AID 1224885). Also: nearly all actives have a fitted effect of over 50% in size. The note with it: RealTime-Glo luminescence; series mostly up to 76.8 µM. The text has this: U.S. Tox21 Program National Center for Advancing Translational Sciences [NCATS] NIH Chemical Genomics Center [NCGC] U.S. Environmental Protection Agency [EPA] National Institutes of Environmental Health Sciences [NIEHS] National Toxicology Program [NTP] U.S. Food and Drug Administration [FDA] Tox21 Assay Overview: Measure of cell viability is critical in the cell-base assay. Analysis of cell viability is necessary for the characterization of cell responses to cytotoxic drugs and environmental stress. A RealTime-Glo MT Cell Viability Assay to monitor cell viability in real time of continues cell culture during 40 hours of compound treatment was used to screen Tox21 10K library compounds in HepG2 cells. The RealTime-Glo MT Cell Viability Assay is a nonlytic, homogeneous, bioluminescent method to measure cell viability in real time using a simple, plate-based method. The assay involves adding NanoLuc luciferase and a cell-permeant prosubstrate to cells in culture. Viable cells reduce the proprietary prosubstrate to generate a substrate for NanoLuc luciferase. This substrate diffuses from cells into the surrounding culture medium, where it is rapidly used by the NanoLuc Enzyme to produce a luminescent signal. The signal correlates with the number of viable cells, making the assay well suited for cytotoxicity studies.
Tox21 Assay Protocol Summary: The mixture of HepG2 cell suspension and reagents were dispensed at 600cells/6 ul/well in 1536-well tissue culture treated black solid bottom plates using a Multidrop dispenser. After the assay plates were incubated at a 37 C/5% CO2 incubator for 5 hours, 23 nL of compounds dissolved in DMSO, positive and negative controls was transferred to the assay plate by a pintool work station. The plates were incubated at 37 C for 40 hours. The luminescence intensity were measured at 0h, 8h, 16h, 24h, 32h and 40h time points using ViewLux plate reader during compound treatment.
(In general: qHTS replaces the single test concentration by a dilution series.)
Regarding `NCCCN(CCO)CCO`, the Potency result was “inactive”. Then `CCCCOc1ccc(CC(=O)NO)cc1`, with “inactive”; and `c1ccc(-c2nc[nH]c2-c2ccccc2)cc1`, with “inactive”; and `O=C(O)Cn1c(C(=O)Nc2nc(-c3ccccc3Cl)cs2)cc2ccccc21`, with “inactive”. Then `CC[C@H](C)[C@@H](C(=O)O)n1sc2ccccc2c1=O`, with “inactive”.

As for `CC(CN)CCCN` (stereo not given), the Potency entry is “inactive”. Then `Cn1c(NCCN(CCO)CCCc2ccc([N+](=O)[O-])cc2)cc(=O)n(C)c1=O`, with “inactive”; and `CCCCCC/C=C/C=O`, with “inactive”. For `C=C(C)C(=O)OCCN(C)C` the value was “inactive”. Turning to `O=C1c2cccc(O)c2C(=O)c2c(O)cc(CO)cc21`, the Potency entry is “inactive”. Then `CC(C)(C)c1cc(CO)cc(C(C)(C)C)c1O`, with “inactive”. Then `O=C(c1ccc(O)cc1)c1ccc(O)cc1`, with “inactive”. For `O=C(NN1CCCC1)NS(=O)(=O)c1ccc(Cl)cc1` the value was “inactive”; for `COc1cc(C(C)(C)C)c(O)c(C(C)(C)C)c1`, “inactive”; for `CC(C)(Oc1ccc(Cl)cc1)C(=O)OCCCOC(=O)C(C)(C)Oc1ccc(Cl)cc1`, “inactive”. As for `O=C1Nc2cc(Cl)ccc2Oc2ccccc21`, the Potency entry was “inactive”.

`S=C(S)NCCNC(=S)S`: the Potency result is “inactive”. For `Cc1cccc(C(C)(C)C)c1O` the value was “inactive”; for `CCCCCCCCCCCCCCCBr`, “inactive”. As to `COCCOCCOCCOCCOC`, the Potency result is “inactive”. For `CN(C)CC[C@@H](c1ccc(Br)cc1)c1ccccn1` the value was “inactive”.

In the case of `SC1CCCC1`, the Potency result is “inactive”. For `FC(F)(F)C(F)(F)C(F)(F)C(F)(F)C(F)(F)C(F)(F)CCI` the value was “inactive”; for `Cc1cccc(Oc2ccccc2)c1`, “inactive”; for `OCCC1CCCCN1` (stereo not given), “inactive”. Consider `CCCCOC(=O)/C=C\C(=O)OCCCC`, for which the Potency result is “inactive”. Take `Nc1nc(N)c(-c2ccccc2)s1`: the Potency result is “inactive”.

In the case of `CCCCCOC(=O)COc1cc(N2C(=O)C3=C(CCCC3)C2=O)c(F)cc1Cl`, the Potency result was “inactive”. For `CN1CCC(OC(c2ccccc2)c2ccccc2)CC1` the value was “inactive”; for `NC(N)=N/N=C/c1c(Cl)cccc1Cl`, “inactive”; for `CC[C@]12CCCN3CCc4c(n(c5ccccc45)C(=O)C1)[C@@H]32`, “inactive”. For `O=C(O)C(c1ccc(Cl)cc1)c1ccc(Cl)cc1` the value was “inactive”; for `Cn1sccc1=O`, “inactive”.

On to `CC(=O)O[C@H]1C[C@@H]2CC[C@@H]3[C@H](CC[C@@]4(C)[C@H]3C[C@H]([N+]3(C)CCCCC3)[C@@H]4OC(C)=O)[C@@]2(C)C[C@@H]1N1CCCCC1`, for which the Potency entry is “inactive”. Then `C[C@H](CCC(=O)O)[C@H]1CC[C@H]2[C@@H]3[C@H](O)C[C@@H]4C[C@H](O)CC[C@]4(C)[C@H]3CC[C@]12C`, with “inactive”; and `CN(c1nccc(=O)[nH]1)C1CCN(c2nc3ccccc3n2Cc2ccc(F)cc2)CC1`, with “inactive”. Then `CCOC(=O)CC(=O)c1cc(F)c(Cl)nc1Cl`, with “inactive”; and `CC1(C)[C@H]2CC[C@]1(C)[C@H](O)C2`, with “inactive”.

For the compound `COc1ccc(OC)c(OC)c1`, the Potency entry was “inactive”.

Take `CCOc1ccc2[nH]cc(C(=O)NCc3ccccc3)c(=O)c2n1`: the Potency result is “inactive”.

(Values after PubChem BioAssay (Tox21).)
